Values without a mark were called inactive.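 Rule for the calls: active = fluorescence slope after compound addition differing from the mean of all screened samples at 99.7% confidence, in either direction; inactive = the rest.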

This assay deals with Alpha-2C adrenergic receptor (Homo sapiens) (UniProt P18825). Briefly: compounds altering alpha2C-coupled GIRK flux – cell-based, HEK293 alpha2C/GIRK1/2, thallium flux, primary screen (AID 624).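 Note: slope of fluorescence ratio to pre-addition baseline per second over 15 to 24 s.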 The note with it: thallium flux BTC fluorescence, at 10 µM, actives lie on both sides.
Chain of Alpha-2C adrenergic receptor (Homo sapiens) (P18825 whole entry, looked up): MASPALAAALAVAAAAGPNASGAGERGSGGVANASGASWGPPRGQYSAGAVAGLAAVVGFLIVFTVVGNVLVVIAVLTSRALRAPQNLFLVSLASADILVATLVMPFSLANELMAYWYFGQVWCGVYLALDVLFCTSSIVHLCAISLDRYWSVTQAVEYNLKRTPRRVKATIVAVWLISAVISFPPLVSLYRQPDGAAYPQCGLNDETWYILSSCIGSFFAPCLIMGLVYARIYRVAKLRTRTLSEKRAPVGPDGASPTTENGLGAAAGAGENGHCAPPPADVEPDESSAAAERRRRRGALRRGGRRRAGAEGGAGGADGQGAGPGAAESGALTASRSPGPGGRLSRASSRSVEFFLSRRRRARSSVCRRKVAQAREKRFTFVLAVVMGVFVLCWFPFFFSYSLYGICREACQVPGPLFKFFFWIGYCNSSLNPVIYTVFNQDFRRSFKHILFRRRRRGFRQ
As to `COCCCNc1nc(-c2ccncc2)nc2ccccc12`, the slope is 0.00557.
For `CCOC(=O)c1cc2c(=O)n3ccccc3nc2n(Cc2ccccc2Cl)c1=N` the value was 0.00529; for `COc1ccc(N/C=C(\C#N)c2nc3ccccc3n2C)c(OC)c1`, 0.00463.
For the compound `Cc1c(C)c2cc(Cl)c(O)c(CN3CCN(C)CC3)c2oc1=O`, the slope was 0.00398.
For `Cc1cc(N2C(=O)C(=O)/C(=C(/O)c3ccccc3)C2c2cccc(Br)c2)no1` (stereo not given) the value was 0.00638.
Under `CC1=CC(c2ccccc2)n2nc(N3C(=O)C4CC=CCC4C3=O)nc2N1` (stereo not given) stands 0.00753; under `O=c1[nH]c(-c2ccccn2)nc2ccccc12`, 0.00479.
For `COc1ccccc1N(Cc1cc2cccc(C)c2[nH]c1=O)C(=O)C(C)C` the value was 0.00657; for `COc1ccc(NCc2cc3ccccc3[nH]c2=O)cc1`, 0.00788; for `CN1CCN(Cc2c(O)ccc3c(-c4ccccc4)cc(=O)oc23)CC1`, 0.00684.
Turning to `COc1ccc(/C(O)=C2/C(=O)C(=O)N(CCN3CCOCC3)C2c2ccccn2)cc1OC` (stereo not given), the slope was 0.00847.
For `CC12CCC(C(=O)N(CCC#N)CCC#N)(CC1=O)C2(C)C` (stereo not given) the value was 0.00706.
Under `Cc1cccc(C)c1N1C(=O)C2ON(c3ccccc3)C(c3ccncc3)C2C1=O` (stereo not given) stands 0.00363; under `CCCc1cc(=O)oc2c(CN3CCN(C)CC3)c(O)c(Cl)cc12`, 0.00587.
For `COCCN(CCOC)C(=O)C12CCC(C)(C(=O)C1)C2(C)C` (stereo not given) the value was 0.00572.
`c1ccc(-c2nc(NCC3CCCO3)c3ccccc3n2)nc1` (stereo not given): the slope was 0.00509.
Under `COC(=O)C1=C(C)N=C2SC(C)C(=O)N2C1c1cccs1` (stereo not given) stands 0.00597.
For `COC(=O)C1=C(C)N=C2SC(C)C(=O)N2C1/C=C/c1ccccc1OC` (stereo not given) the value was 0.00673; for `CCOc1ccc(/C(O)=C2/C(=O)C(=O)N(c3nc(C)c(C)s3)C2c2ccco2)cc1` (stereo not given), 0.00508.
For `CCN(CC)CCCN1C(=O)C(=O)/C(=C(/O)c2ccc(Cl)cc2)C1c1ccccn1` (stereo not given) the value was 0.00491; for `CCc1cc(=O)oc2c(CN3CCCC3)c(O)c(Cl)cc12`, 0.0046; for `COc1cccc(-c2nc(NC(C)C)c3ccccc3n2)c1O`, 0.00488.
Turning to `CCOc1ccc(C2C(C(=O)c3ccc(C)o3)=C(O)C(=O)N2CCN2CCOCC2)cc1OC` (stereo not given), the slope was 0.00423.
Under `Oc1ccccc1-c1nc(NCc2ccco2)c2ccccc2n1` stands 0.00698; under `COc1ccccc1-c1cc(-c2cc(Cl)ccc2O)n[nH]1`, 0.0086.
For `N#Cc1nc(-c2ccccc2Cl)oc1N1CCCCC1`, the slope is 0.00507.
Under `CC(C)Cn1nc(NC(=O)C(C)(C)C)c2cc3ccccc3nc21` stands 0.00396; under `CCO/C(C)=N/n1c2nc3ccccc3nc2c2c(=O)n(CC(C)C)c(C)nc21`, 0.00351.
Under `O=C(NCCCn1ccnc1)C(Cc1ccccc1)N1C(=O)c2ccccc2C1=O` (stereo not given) stands 0.00809.
Under `O=C(O)CCCCCN1C(=O)CCC1=O` stands 0.0074; under `CCCSc1nc(C)c(CC(=O)O)c(=O)[nH]1`, 0.00515.
For `COc1cccc(-c2nc(NCCN3CCOCC3)c3ccccc3n2)c1O`, the slope is 0.00346.
For `CC1CCCCN1C(=O)C12CCC(C)(/C(=N/O)C1)C2(C)C` (stereo not given) the value was 0.00568; for `Oc1ccccc1-c1nc(NCCN2CCOCC2)c2ccccc2n1`, 0.00504.
`CCC1CCCCN1c1nc(-c2cccc(OC)c2O)nc2ccccc12` (stereo not given): the slope is 0.00525.
Under `COc1ccc(C2C=C(c3ccc(Cl)cc3)Nc3nc(NC(C)=O)nn32)cc1` (stereo not given) stands 0.00461.
Turning to `Oc1ccc(Br)cc1-c1cc(-c2ccccc2F)[nH]n1`, the slope is 0.00987.
Under `C=CCNc1nc(-c2cccc(OC)c2O)nc2ccccc12` stands 0.00503; under `COc1cccc(/C(O)=C2/C(=O)C(=O)N(CCN(C)C)C2c2ccc(Br)cc2)c1` (stereo not given), 0.00697.
For `CC1(C)CC(=O)C2=C(C1)Oc1nc3ccccc3cc1C2C(C#N)C#N` (stereo not given) the value was 0.00783.
